# High-throughput results as filed in PubChem.
# EPAC2 antag = EPAC2 (human) antagonism; Potency, µM (highest dose often 114 µM), hits mostly inhibitors; 360,000 tested, 0.18% active; AID 720708; EPAC2 GEF exchange of Rap1B-BODIPY-GDP, fluorescence; also: nearly all actives have a fitted effect of over 45% in size
# USP1-UAF1 inh = inhibitors of human USP1/UAF1 deubiquitinase. recombinant USP1/UAF1, Ub-Rhodamine cleavage fluorescence. Potency, µM (titrated, usually from 57.1 µM), hits mostly inhibitors. 390,000 tested, 0.23% active; also: nearly all actives have a fitted effect of over 60% in size
# Target sequence (O94782 whole entry, looked up): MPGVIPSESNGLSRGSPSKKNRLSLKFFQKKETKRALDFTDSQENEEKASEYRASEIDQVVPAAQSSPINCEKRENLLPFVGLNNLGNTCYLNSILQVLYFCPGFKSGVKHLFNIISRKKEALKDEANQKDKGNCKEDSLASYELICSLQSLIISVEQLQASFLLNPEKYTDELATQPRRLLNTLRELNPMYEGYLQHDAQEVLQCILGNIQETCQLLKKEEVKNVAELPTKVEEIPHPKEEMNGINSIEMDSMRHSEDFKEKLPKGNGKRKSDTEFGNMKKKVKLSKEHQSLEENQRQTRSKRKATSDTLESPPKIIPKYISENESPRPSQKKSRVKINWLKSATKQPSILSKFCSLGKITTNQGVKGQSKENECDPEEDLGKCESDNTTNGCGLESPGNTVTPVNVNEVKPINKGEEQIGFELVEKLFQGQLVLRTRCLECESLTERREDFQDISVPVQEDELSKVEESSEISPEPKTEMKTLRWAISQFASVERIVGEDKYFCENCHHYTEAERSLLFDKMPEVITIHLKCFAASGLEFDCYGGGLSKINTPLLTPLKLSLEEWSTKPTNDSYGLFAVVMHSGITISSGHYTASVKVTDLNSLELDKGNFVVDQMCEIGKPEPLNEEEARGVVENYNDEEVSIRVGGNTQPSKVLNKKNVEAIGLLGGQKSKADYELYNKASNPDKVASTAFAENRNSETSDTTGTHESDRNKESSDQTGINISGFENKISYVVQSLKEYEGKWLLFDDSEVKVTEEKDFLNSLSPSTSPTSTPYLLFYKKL
#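 In this screen, compounds sit with the deubiquitinase complex (1nM) for 15 min at room temperature before Ub-Rho is added at 150nM final. Fluorescence rise is then followed for 6 reads every 60 seconds.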
# EPAC2 ag = EPAC2 (human) agonism. Q8WZA2. EPAC2 activation, biochemical qHTS; response scale: 100% = 6.5 mM cAMP response. Potency, µM (titrated, usually from 154 µM), usual class: activators. 360,000 tested, 0.079% active; also: nearly all actives have a fitted effect of over 50% in size
#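 Exchange assay: 100 nM EPAC2 with 250 nM Rap1B-BODIPY-GDP and 50 uM GDP. Fluorescence (ex 480/em 540 nm) read every 5 min for 30 min at room temperature. Data normalized to 6.5 mM cAMP as agonist control.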
# EPAC1 antagonist = EPAC1 (human) antagonism. O95398. EPAC1 GEF assay, Rap1b-BODIPY-GDP exchange fluorescence. Potency, µM (titrated, usually from 115 µM), actives largely listed as inhibitors. 360,000 tested, 0.14% active; also: nearly all actives have a fitted effect of over 50% in size
# EPAC1 ag = activates human EPAC1 exchange factor; 360,000 tested, 0.073% active; Potency, µM (highest dose often 154 µM), usual class: activators; EPAC1 agonist qHTS, biochemical assay; response scale: 100% = response to 6.5 mM cAMP; also: nearly all actives have a fitted effect of over 60% in size
#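 Nucleotide exchange assay: 100 nM EPAC1 with 250 nM Rap1B loaded with BODIPY-GDP and 50 uM GDP, room temperature. Fluorescence (480/540 nm) read every 5 min for 30 min; signal change normalized to 6.5 mM cAMP as full agonist.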
# A number is an active result; i = inactive; ? = inconclusive; nt = not tested or not shown. Most compounds without a hit are left out; they make up all but 0.44% or so of the library. Calls follow the shape of the dose curve; as a rule, active = well fitted curve in the direction sought with a large enough effect; inconclusive = small, poorly fitted or top-dose-only effect, or another doubt; inactive = no such curve, though single readings can be large; an effect the other way counts as inactive or inconclusive.
SMILES,EPAC2 antag,USP1-UAF1 inh,EPAC2 ag,EPAC1 antagonist,EPAC1 ag
Cc1c(-n2cc(C(=O)c3cc(F)ccc3O)cc(C#N)c2=O)c(=O)n(-c2ccccc2)n1C,i,i,i,i,i
Cc1cc(NC(=O)Nc2nnc(N(C)Cc3ccccc3)s2)ccc1Br,nt,31.6µM,nt,nt,nt
CCOC(=O)C1CCC(CN(Cc2ccc(Cl)cc2)S(=O)(=O)c2ccc(F)c(C(=O)Nc3cccc(F)c3)c2)CC1 (configuration not stated),nt,i,nt,nt,nt
CC1=C(C(=O)OCc2ccc3c(c2)OCO3)C(c2ccccc2OCc2ccccc2)NC(=O)N1 (configuration not stated),i,i,i,i,i
N#CC(Sc1ccccn1)c1ccc(Cl)cc1Cl (configuration not stated),25µM,i,i,i,i
CC1=NN(c2nc(-c3ccccc3)cs2)C(=O)C1,i,i,i,79µM,i
Cn1cc(C(=O)C(=O)N2CCCCC2)c2ccccc21,i,i,?,i,39.8µM
CCCCCCc1cc2cc(C(=O)NC)c(=N)oc2cc1O,i,?,100µM,i,i
O=C1CSC(=S)N1/N=C/c1cc(Br)c(O)c(Br)c1,i,18µM,i,i,i
O=C(O)c1ccc(COc2ccccc2/C=C2\NC(=O)N(Cc3ccccc3F)C2=O)cc1,i,i,i,i,i
Cc1cccc(NC2=C/C(=N/S(=O)(=O)c3cccs3)c3ccccc3C2=O)c1,i,?,i,i,i
O=C(CC(NCc1cccnc1)C(=O)O)Nc1ccc(F)cc1 (configuration not stated),nt,i,nt,nt,nt
O=C(CSc1ncnc2[nH]ncc12)Nc1cccc(Oc2ccccc2)c1,i,i,31.6µM,?,89.1µM
CCOC(=O)/C(=C/C1=CC(=C/N(C)C)/C(=O)O1)C(C)=O,i,31.6µM,i,i,i
O=C(COc1ccccc1C(=O)N/N=C\c1ccc(O)c(O)c1)N/N=C/c1ccc(O)c(O)c1,i,i,i,10µM,i
CC(=O)Nc1ccc(NC2=CC(=O)c3ccccc3C2=O)cc1,i,i,i,i,i
O=C(COc1cccc(OC(F)F)c1)Nc1ccc(SC(F)F)cc1,25µM,i,i,i,i
O=C(CN1C(=O)N/C(=C\c2ccccc2OCc2ccc(C(=O)O)cc2)C1=O)Nc1ccccc1F,i,?,i,35µM,i
COc1cc(C(=O)c2ccccc2)c([N+](=O)[O-])cc1OC,79µM,i,i,i,i
CCOC(=O)COc1ccc(Br)cc1/C=C/c1[nH]c(=O)[nH]c(=O)c1[N+](=O)[O-],i,i,i,32µM,i
CC1=NOC(=O)/C1=C\c1ccc(-c2cc(Cl)ccc2Cl)o1,79µM,i,i,i,i
C=CCN1C=CC(=CC=C(C#N)C#N)C=C1,i,i,i,i,i
Nc1ccc(N2CCCCC2)c2nonc12,?,4.5µM,i,10µM,i
O=C(NC1CCCCCC1)c1cc2c(Cl)nc3ccccc3c2s1,nt,i,nt,nt,nt
Cc1ccccc1-c1noc(-c2ccccc2OCC(=O)Nc2ccccc2[N+](=O)[O-])n1,nt,i,nt,nt,nt
SMILES,EPAC2 antag,USP1-UAF1 inh,EPAC2 ag,EPAC1 antagonist,EPAC1 ag
COc1ccc(C2CC(c3cccs3)=NN2c2ccc(C=O)cc2)cc1 (configuration not stated),i,?,i,i,89µM
COc1ccc(/C=C2\N=C(SC)N(c3ccccc3OC)C2=O)cc1,17.8µM,i,i,i,i
Fc1ccc(-[n+]2nc(Nc3ccccc3)sc2-c2c3ccccc3cc3ccccc23)cc1,i,?,i,i,i
Cc1ccc(OCC(=O)Nc2ccc(C(=O)OCc3cc(=O)n4ccsc4n3)cc2)cc1C,nt,i,nt,nt,nt
CN(CC(=O)Nc1ccccc1Sc1ccccc1)C1CCCCC1,50µM,i,i,?,i
N#C/C(=C\c1ccc(Cl)cc1)c1nc2ccccc2[nH]1,nt,i,nt,nt,nt
Nc1ccc(C(=O)O)c(O)c1,i,i,i,i,i
O=C1N=c2ccccc2=C1c1sc(Nc2cccc(O)c2)nc1O,i,i,i,i,i
O=C(Nc1ccccc1F)c1ccc2c(Cl)c3c(nc2c1)CCC3,nt,i,nt,nt,nt
CCOC(=O)c1ccc(NC2=CC(=O)C(=O)c3ccccc32)cc1,i,7.9µM,i,i,i
Cc1ccc(Cl)cc1NC(=O)C1CCN(c2nnc(C)c3c(C)n(-c4ccccc4)nc23)CC1,nt,i,nt,nt,nt
COc1cc(/C=N/NS(=O)(=O)c2ccc(C)c([N+](=O)[O-])c2)cc([N+](=O)[O-])c1O,i,i,i,i,i
Cc1noc(Cn2c(=O)c3ccccc3n(CC(=O)Nc3ccc(F)cc3F)c2=O)n1,nt,i,nt,nt,nt
Cc1ccc(SC/C(O)=C(\C#N)c2nc3ccccc3s2)cc1,i,i,10µM,i,i
COc1ccc(Cl)cc1NC(=O)CSc1ccc(-c2sc(C)nc2C)nn1,nt,i,nt,nt,nt
CCOC(=O)CC1C(=O)NCCN1C(=O)c1cccc(C(F)(F)F)c1 (configuration not stated),20µM,i,i,i,i
COc1cccc(/C(O)=C/c2nc3ccc(C(=O)NCCc4cccc(C)c4)cc3[nH]c2=O)c1,i,i,112µM,i,89µM
CCOC(=O)c1c(C)sc(-c2c(-c3cc(C)ccc3C)[nH]c3c2c(=O)n(C)c(=O)n3C)c1O,nt,28µM,nt,nt,nt
CCc1ccc(/C=C2/SC(=S)N(CCCC(=O)Nc3ccccc3C(=O)O)C2=O)cc1,?,i,i,40µM,i
COc1cccc(Cn2nc3c4cc(F)ccc4n(Cc4ccc(F)cc4)cc-3c2=O)c1,i,i,i,i,i
CN(Cc1ccccc1)c1nc(-c2ccc(F)cc2)cc(C(F)(F)F)n1,nt,i,nt,nt,nt
Cn1c(=O)n(C)c2cc(CNCc3ccc(F)cc3)ccc21,nt,i,nt,nt,nt
Cc1ccc(CNC(=O)c2cccc3c2C(=O)c2ccc(N4CCCCC4)cc2S3(=O)=O)cc1,i,i,56µM,i,10µM
Cc1sc2c(c1C)c(=O)n(-c1ccc(Cl)cc1)c(=O)n2Cc1cc(=O)n2cc(Br)ccc2n1,nt,i,nt,nt,nt
CCOC(=O)c1c(C)sc(-c2c(-c3ccc(OC)c(F)c3)[nH]c3c2c(=O)[nH]c(=O)n3C)c1O,nt,22µM,nt,nt,nt
CC(NC1=CC(=O)c2cccnc2C1=O)C(O)c1ccccc1 (configuration not stated),?,5.62µM,i,?,i
